Assay results: PubChem BioAssay (Tox21)
Inconclusive results are not listed. Activity calls are given as the source filed them. Unless noted, the call rests on the fitted dose curve; in most records, active means well fitted curve in the direction sought with a large enough effect in the repeat runs; inconclusive means weak or mixed curves; inactive means no such curve, though single readings can be large; an effect the other way counts as inactive or inconclusive.

Columns and labels:
[1] = qHTS assay to identify small molecule antagonists of the thyroid receptor (TR) signaling pathway (AID 743065); further: nearly all actives have a fitted effect of over 55% in size; further: potency means the concentration at half of the fitted maximal effect; on activity, negative = inhibition: series mostly up to about 70 µM
Summary of the method: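 GH3.TRE-Luc rat pituitary cells carrying two TR response elements driving luciferase were plated for 4 h, given compound plus 1 nM T3 (final), and incubated 23.5 h at 37 C. ONE-Glo luminescence measured reporter inhibition; CellTiter-Fluor fluorescence tracked cytotoxicity.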

[2] = test system: thyroid hormone receptor (rat, GH3 cells); test: qHTS assay to identify small molecule agonists of the thyroid receptor (TR) signaling pathway (AID 743066; calls by dose curve)
[3] = biological target: Estrogen receptor (Homo sapiens) (UniProt P03372); test: qHTS assay to identify small molecule antagonists of the estrogen receptor alpha (ER-alpha) signaling pathway (AID 743069; active means well fitted curve in the direction sought with a large enough effect in the signal ratio in the repeat runs, not every such curve was filed as active; the % refers to the signal ratio)
Summary of the method: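 Estradiol-stimulated ER-alpha-UAS-bla HEK293 cells, 18 hr compound exposure at 37C. LiveBLAzer B/G substrate, 2 hr RT, fluorescence read.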

[4] = qHTS assay to identify small molecule antagonists of the estrogen receptor alpha (ER-alpha) signaling pathway - cell viability counter screen (AID 743074; calls by dose curve;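 further: HEK293 cells carrying ER-alpha-UAS-bla reporter stimulated with 17beta-estradiol; nearly all actives have a fitted effect of over 45% in size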)
[5] = biological target: Estrogen receptor (Homo sapiens) (UniProt P03372); test: qHTS assay to identify small molecule agonists of the estrogen receptor alpha (ER-alpha) signaling pathway (AID 743075; calls by dose curve;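 further: HEK293 GripTite cells with ER-alpha and UAS-driven beta-lactamase reporter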)
[6] = biological target: Estrogen receptor (Homo sapiens) (UniProt P03372); test: qHTS assay to identify small molecule agonists of the estrogen receptor alpha (ER-alpha) signaling pathway using the BG1 cell line (AID 743079); further: nearly all actives have a fitted effect of over 20% in size
[7] = qHTS assay to identify small molecule antagonists of the estrogen receptor alpha (ER-alpha) signaling pathway using the BG1 cell line (AID 743080; calls by dose curve;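 further: BG1 cells stimulated with 17beta-estradiol alongside compound; series mostly up to about 70 µM; nearly all actives have a fitted effect of over 25% in size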)
Summary of the method: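 Readout is ONE-Glo luminescence, taken 30 min at room temperature after reagent addition, preceded by a CellTiter-Fluor viability read; BG1-Luc-4E2 cells had received compound and 17beta-estradiol for 21.5 h at 37 C.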

[8] = qHTS assay to identify small molecule antagonists of the estrogen receptor alpha (ER-alpha) signaling pathway using the BG1 cell line - cell viability counter screen (AID 743081);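 further: compound given together with 17beta-estradiol as the ER stimulus; series mostly up to about 70 µM; nearly all actives have a fitted effect of over 45% in size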
[9] = biological target: Aromatase (Homo sapiens) (UniProt P11511); test: qHTS assay to identify aromatase inhibitors (AID 743083); further: series mostly up to about 70 µM; nearly all actives have a fitted effect of over 55% in size
[10] = qHTS assay to identify small molecule antagonists of the thyroid receptor (TR) signaling pathway - cell viability counter screen (AID 743064); further: nearly all actives have a fitted effect of over 50% in size
Summary of the method: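 Rat GH3 pituitary tumor cells stably expressing two TR response elements driving luciferase were plated, rested 4 h, then dosed with library compounds and T3 (1 nM final). After 23.5 h at 37 °C, CellTiter-Fluor was added for 30 min and fluorescence recorded.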
On the % scale 0 is the no-effect control and ±100 the full control effect.

Chain of Estrogen receptor (Homo sapiens) (P03372 whole entry, looked up): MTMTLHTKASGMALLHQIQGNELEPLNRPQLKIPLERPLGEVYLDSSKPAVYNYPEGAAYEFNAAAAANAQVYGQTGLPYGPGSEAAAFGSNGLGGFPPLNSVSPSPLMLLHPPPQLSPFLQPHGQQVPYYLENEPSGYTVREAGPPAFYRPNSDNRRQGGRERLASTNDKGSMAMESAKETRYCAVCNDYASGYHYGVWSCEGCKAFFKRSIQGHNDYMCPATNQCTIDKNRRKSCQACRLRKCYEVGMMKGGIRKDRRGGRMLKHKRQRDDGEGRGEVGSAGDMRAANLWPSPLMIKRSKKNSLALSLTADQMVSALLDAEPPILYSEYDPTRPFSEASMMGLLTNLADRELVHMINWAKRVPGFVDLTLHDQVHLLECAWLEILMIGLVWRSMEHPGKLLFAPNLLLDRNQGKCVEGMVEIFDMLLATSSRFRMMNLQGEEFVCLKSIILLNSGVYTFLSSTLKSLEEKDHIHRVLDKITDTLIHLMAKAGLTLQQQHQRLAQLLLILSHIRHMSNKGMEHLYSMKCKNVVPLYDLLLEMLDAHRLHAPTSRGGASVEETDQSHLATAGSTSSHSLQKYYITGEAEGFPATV
Chain of Aromatase (Homo sapiens) (P11511 whole entry, looked up): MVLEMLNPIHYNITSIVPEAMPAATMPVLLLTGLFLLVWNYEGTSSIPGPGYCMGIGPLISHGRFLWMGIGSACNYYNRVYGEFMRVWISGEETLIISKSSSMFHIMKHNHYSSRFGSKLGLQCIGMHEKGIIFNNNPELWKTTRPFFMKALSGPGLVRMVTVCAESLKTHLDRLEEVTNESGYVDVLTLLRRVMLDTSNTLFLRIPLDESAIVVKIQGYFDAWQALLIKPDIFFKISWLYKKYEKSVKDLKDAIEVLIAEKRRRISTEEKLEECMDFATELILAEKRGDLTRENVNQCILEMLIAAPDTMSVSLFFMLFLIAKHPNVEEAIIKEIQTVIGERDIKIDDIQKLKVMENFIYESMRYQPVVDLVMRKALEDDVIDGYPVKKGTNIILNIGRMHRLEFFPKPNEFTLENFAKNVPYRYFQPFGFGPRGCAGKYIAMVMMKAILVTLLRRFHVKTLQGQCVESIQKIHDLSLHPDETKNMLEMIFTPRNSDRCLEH

C1=COCCC1
inactive: Potency [1] | outcome [2] | Potency [3] | outcome [4] | Potency [5] | Potency [6] | Potency [7] | Potency [8] | Potency [9]

CCCCCCC/C=C/C=O
inactive: Potency [10] | outcome [2] | outcome [4] | Potency [5] | Potency [6] | Potency [7] | Potency [8] | Potency [9]

O=c1[nH]nc(-c2ccc([N+](=O)[O-])o2)o1
inactive: Potency [1] | outcome [2] | outcome [4] | Potency [5] | Potency [6] | Potency [7] | Potency [9]

CCCCCCCCCCCCCCCCCCCl
inactive: activity, negative = inhibition [1] 15% [at 8.44 µM] | activation [2] 7.57% [at 8.08 µM] | activity, negative = inhibition [3] -5.29% [at 6.71 µM] | activity, negative = cytotoxicity [4] -22.2% [at 6.72 µM] | activation [5] -1.63% [at 6.71 µM] | activation [6] -11% [at 8.47 µM] | activity change, negative = inhibition [7] 0.197% [at 8.47 µM] | activity change, negative = cytotoxicity [8] -0.138% [at 8.47 µM] | activity, negative = inhibition [9] 13.8% [at 8.47 µM]

NC(=O)c1ccccc1
inactive: Potency [1] | outcome [2] | Potency [3] | outcome [4] | Potency [5] | Potency [6] | Potency [7] | Potency [8] | Potency [9]

CCCCCCCCCCCCSCCOCCO
inactive: Potency [1] | outcome [2] | Potency [3] | outcome [4] | Potency [5] | Potency [6] | Potency [7] | Potency [8] | Potency [9]

CC1=C(C)C(=O)C(C(CCCCCC(=O)O)c2ccccc2)=C(C)C1=O (configuration not stated)
inactive: Potency [1] | outcome [2] | Potency [3] | outcome [4] | Potency [5] | Potency [6] | Potency [7] | Potency [8] | Potency [9]

CCCCOC(=O)C(C)Oc1ccc(Oc2ccc(C(F)(F)F)cn2)cc1 (configuration not stated)
inactive: Potency [1] | outcome [2] | outcome [4] | Potency [5] | Potency [6] | Potency [7] | Potency [8]

CCOC(=O)CC(O)(CC(=O)OCC)C(=O)OCC
inactive: Potency [1] | outcome [2] | Potency [3] | outcome [4] | Potency [5] | Potency [6] | Potency [7] | Potency [8] | Potency [9]

Cc1cc(C)c(C)c(O)c1
inactive: Potency [1] | outcome [2] | outcome [4] | Potency [5] | Potency [6] | Potency [7] | Potency [8] | Potency [9]

O=C(O)c1ccc(O)c(O)c1
inactive: Potency [1] | outcome [2] | Potency [3] | outcome [4] | Potency [5] | Potency [6] | Potency [7] | Potency [8] | Potency [9]

OCCCO
inactive: Potency [1] | outcome [2] | Potency [3] | outcome [4] | Potency [5] | Potency [6] | Potency [7] | Potency [8] | Potency [9]

C[C@H]1C[C@H]2[C@@H]3CCC4=CC(=O)C=C[C@]4(C)[C@@]3(F)[C@@H](O)C[C@]2(C)[C@@]1(O)C(=O)COP(=O)(O)O
inactive: Potency [1] | outcome [2] | outcome [4] | Potency [5] | Potency [6] | Potency [8] | Potency [9]

O=C(N[C@@H](Cc1ccccc1)[C@@H](O)C(=O)N1C[C@@H](O)[C@@H](O)C1)c1cc2cc(Cl)ccc2[nH]1
inactive: outcome [2] | outcome [4] | Potency [5] | Potency [7] | Potency [8] | Potency [9]
active: Potency [1] 61.1 µM

C[Si](C)(C)O[Si](C)(C)O[Si](C)(C)C
inactive: Potency [1] | outcome [2] | outcome [4] | Potency [8] | Potency [9]

CC/C=C\CCO
inactive: Potency [1] | outcome [2] | outcome [4] | Potency [8]

O=C(O)c1cccc(C(=O)O)c1C(=O)O
inactive: Potency [1] | outcome [2] | Potency [3] | Potency [5] | Potency [6] | Potency [7] | Potency [8] | Potency [9]

S=c1[nH][nH]c(=S)s1
inactive: Potency [1] | outcome [2] | Potency [3] | outcome [4] | Potency [5] | Potency [6] | Potency [7] | Potency [8] | Potency [9]

CCCCCCCCCCCCCCCCN
inactive: Potency [1] | outcome [2] | Potency [3] | outcome [4] | Potency [5] | Potency [6] | Potency [7] | Potency [8] | Potency [9]

C[C@]12CCC(=O)C=C1[C@@H]1C[C@@H]1[C@H]1[C@@H]3[C@@H]4C[C@@H]4[C@@]4(CCC(=O)O4)[C@@]3(C)CC[C@@H]12
inactive: outcome [2] | outcome [4] | Potency [8] | Potency [9]
active: Potency [1] 21.1 µM

O=C(Cl)c1ccc(F)c(Cl)c1
inactive: Potency [1] | outcome [2] | Potency [3] | outcome [4] | Potency [5] | Potency [7] | Potency [8] | Potency [9]

Clc1nc2ccccc2nc1Cl
inactive: Potency [1] | outcome [2] | Potency [3] | outcome [4] | Potency [5] | Potency [6] | Potency [8] | Potency [9]
